Reference: PubChem BioAssay
Inconclusive results are not listed. Activity calls are given as the source filed them. Unless noted, cut-off not given; nearly all actives show AC50 up to about 26 µM.

Columns and labels:
[1] = growth inhibition of DIPG glioma cells, dose response, cell-based, SU-DIPG-XVII, MIPE5.0, CellTiter-Glo, qHTS (AID 1347060); details: SU-DIPG-XVII viability, CellTiter-Glo ATP luminescence;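 on AC50: cells exposed to compound for 48 hours before viability readout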
[2] = growth inhibition of DIPG glioma cells, dose response, cell-based, SU-DIPG-XIII, MIPE4.0, CellTiter-Glo, qHTS (AID 1347061; cut-off not given, nearly all actives have AC50 up to about 37 µM;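 further: cells exposed to compound for 48 hours before readout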); details: SU-DIPG-XIII viability, CellTiter-Glo ATP luminescence
[3] = growth inhibition of DIPG glioma cells, dose response, cell-based, JHH-DIPG-1, MIPE4.0, CellTiter-Glo, qHTS (AID 1347062; cut-off not given, nearly all actives have AC50 up to about 27 µM;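 on AC50: cells exposed to compound for two days before readout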); details: JHH-DIPG-1 viability, CellTiter-Glo ATP luminescence
[4] = growth inhibition of DIPG glioma cells, dose response, cell-based, SU-DIPG-IV, MIPE4.0, CellTiter-Glo, qHTS (AID 1347063; cut-off not given, nearly all actives have AC50 up to about 30 µM;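 further: compound exposure lasted 48 hours before the viability readout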); details: SU-DIPG-IV viability, CellTiter-Glo ATP luminescence
[5] = growth inhibition of DIPG glioma cells, dose response, cell-based, SU-DIPG-XIII, MIPE5.0, CellTiter-Glo, qHTS (AID 1347064; cut-off not given, nearly all actives have AC50 up to about 23 µM;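 on AC50: cells exposed to compound for 48 hours before the viability read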); details: SU-DIPG-XIII viability, CellTiter-Glo ATP luminescence
[6] = viability loss in pontine glioma line – cell-based, SU-DIPG-XXV, MIPE5.0, CellTiter-Glo, qHTS, dose response (AID 1347065); details: CellTiter-Glo ATP luminescence;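 further: cells exposed to compound for 48 hours before ATP readout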
[7] = SU-DIPG-VI glioma cell viability, MIPE4.0 library, CellTiter-Glo luminescence, qHTS (AID 1347066; cut-off not given, nearly all actives have AC50 up to about 30 µM;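 further: cells exposed to compound for 48 hours before readout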); details: CellTiter-Glo ATP luminescence
[8] = JHH-DIPG-1 glioma cell viability, MIPE5.0 library, CellTiter-Glo luminescence, qHTS (AID 1347067); details: JHH-DIPG-1 glioma viability, CellTiter-Glo ATP luminescence;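 further: cells exposed to compound for 48 hours before readout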
[9] = SU-DIPG-XXV glioma cell viability, MIPE5.0 library, qHTS (AID 1347068; cut-off not given, nearly all actives have IC50 up to about 30 µM;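 on IC50: cells exposed to compound for 48 hours before viability readout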)
[10] = liver-stage malaria parasite growth inhibition, primary screen, cell-based, HepG2, luciferase luminescence, HepG2 viability (AID 624349; in the data active means parasite load remaining mostly below about 12%, no sharp cut-off; inactive means mostly above about 10%;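 further: 100% = mean of DMSO negative control wells on the same plate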); details: P. berghei liver stage in HepG2, luciferase luminescence, concentration not given here; parasite load remaining: stronger effect = lower value; viability: measured here: HepG2 viability without parasites
[11] = tested on: Aerobactin synthetase IucA (Klebsiella pneumoniae); experiment: IucA aerobactin synthetase inhibitors, biochemical, Tocris library, absorbance (AID 1345561; call rule not given here;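 further: 100% = enzyme without compound and 0% = no enzyme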); details: purified IucA enzyme assay, absorbance (OD) read-out; stronger effect = lower value;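 tested at 8 µM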
[12] = sensitizers of A549 cells to miR-34 induction, primary screen, imaging, A549 dox-inducible miR-34, nuclei and caspase counts (AID 1347080;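 active means compounds whose cell count with miR-34 switched on is under 0.7 times the count with it off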); details: A549 miR-34 inducible, Hoechst nuclei count, 48 h
[13] = viability rescue of complex I mutant cybrids, primary screen, cell-based, galactose medium, ATP luminescence (AID 1645843;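 active means z-score of at least 1.8 in each of two replicates, scored against plate mean and spread of sample wells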;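 further: positive z means more ATP and so rescue of galactose-driven cybrid death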); details: complex I mutant cybrid cells, 72 h, stronger effect = higher value
[14] = stronger effect = lower value, cell number ratio, induced over uninduced
[15] = measured here: relative caspase fold change +Dox/-Dox
[16] = measured here: total cells with miR-34 induction, stronger effect = lower value
[17] = measured here: total cells without miR-34 induction

Q: What does the source list for Cc1cnc(Nc2ccc(CN3CCOCC3)cc2)nc1Nc1cccc(S(=O)(=O)NC(C)(C)C)c1?
A: AC50 [1]: 4.17 µM (active); AC50 [2]: 10.5 µM (active); AC50 [3]: 11.8 µM (active); AC50 [4]: 11.8 µM (active); AC50 [5]: 3.32 µM (active); AC50 [6]: 3.32 µM (active); AC50 [7]: 8.33 µM (active); AC50 [8]: 5.9 µM (active); IC50 [9]: 3.72 µM (active)

Q: With CN(C)c1ccc2cc(C(=O)N[C@@H](CCCN=C(N)CCl)C(=O)NCc3ccccc3)ccc2c1 as the compound, how does the AC50 [1] read?
A: 8.33 µM (active)

Q: What about the AC50 [2] of the same compound?
A: 16.6 µM (active)

Q: What about the AC50 [3] of the same compound?
A: 13.2 µM (active)

Q: And the AC50 [4]?
A: 7.43 µM (active)

Q: And the AC50 [5]?
A: 2.63 µM (active)

Q: What about the AC50 [6] of the same compound?
A: 9.34 µM (active)

Q: And the AC50 [7]?
A: 16.6 µM (active)

Q: What about the AC50 [8] of the same compound?
A: 8.33 µM (active)

Q: Which outcome [1] does the source give for CC[C@@H](C)[C@H](NC(=O)[C@H](CC1CCCCC1)NC(=O)c1ccno1)C(=O)N1CCC2(CCc3ccccc32)CC1 here?
A: inactive

Q: What about the outcome [2] of the same compound?
A: inactive

Q: And the outcome [3]?
A: inactive

Q: And the outcome [4]?
A: inactive

Q: What about the outcome [5] of the same compound?
A: inactive

Q: And the AC50 [6]?
A: 11.8 µM (active)

Q: What about the outcome [7] of the same compound?
A: inactive

Q: What about the outcome [8] of the same compound?
A: inactive

Q: And the outcome [9]?
A: inactive

Q: For CC(C)C[C@H](CO)Nc1nc(S[C@@H](C)c2ccccc2)nc2nc(N)sc12, which outcome [1] is on record?
A: inactive

Q: Which results are given for CCOc1cc2c(c(F)c1OCC)C(=N)N(CC(=O)c1cc(N3CCOCC3)c(OC)c(C(C)(C)C)c1)C2?
A: AC50 [1]: 26.3 µM (active); AC50 [2]: 2.35 µM (active); AC50 [3]: 23.5 µM (active); AC50 [4]: 16.6 µM (active); AC50 [5]: 29.5 µM (active); AC50 [6]: 23.5 µM (active); AC50 [7]: 16.6 µM (active); AC50 [8]: 20.9 µM (active)

Q: With CC(C)S(=O)(=O)c1ccc2nccc(Nc3ccc4scnc4c3)c2c1 as the compound, how does the AC50 [1] read?
A: 16.6 µM (active)

Q: With COC(=O)C1=C(C)NC(c2ncc(F)cc2F)=N[C@H]1c1ccc(F)cc1Cl as the compound, how does the AC50 [1] read?
A: 23.5 µM (active)

Q: What does the source list for CCn1cc(-c2ccnc3[nH]c(-c4cccc(CN(C)C)c4)cc23)c(-c2ccc(NC(=O)N(C)C)cc2)n1?
A: AC50 [1]: 0.59 µM (active); AC50 [2]: 13.2 µM (active); AC50 [3]: 16.6 µM (active); AC50 [4]: 0.209 µM (active); AC50 [5]: 8.33 µM (active); AC50 [6]: 0.525 µM (active); AC50 [7]: 20.9 µM (active); AC50 [8]: 11.8 µM (active); IC50 [9]: 7.42 µM (active)

Q: Which parasite load remaining [10] does the source give for CC[C@H](CO)Nc1nc(NCc2ccc(-c3ccccn3)cc2)c2ncn(C(C)C)c2n1 here?
A: 135% (inactive)

Q: And the viability [10]?
A: 85.7%

Q: What about the remaining activity [11] of the same compound?
A: 108% (inactive)

Q: What about the fold change [12, 14] of the same compound?
A: 1.16 (inactive)

Q: What about the fold change [12, 15] of the same compound?
A: 0.699

Q: And the cell count [12, 16]?
A: 1900

Q: What about the cell count [12, 17] of the same compound?
A: 1650

Q: What about the z-score [13] of the same compound?
A: -0.89 (inactive)

Q: For O=C(CCCc1ccc(-c2ccccc2F)cc1)Nc1ccc(O)cc1, which parasite load remaining [10] is on record?
A: 21.2% (inactive)

Q: And the viability [10]?
A: 102%

Q: What about the remaining activity [11] of the same compound?
A: 95.9% (inactive)

Q: And the fold change [12, 14]?
A: 1.05 (inactive)

Q: What about the fold change [12, 15] of the same compound?
A: 1.19

Q: What about the cell count [12, 16] of the same compound?
A: 2340

Q: What about the cell count [12, 17] of the same compound?
A: 2220

Q: And the z-score [13]?
A: -0.66 (inactive)

Q: For O=C(c1ccc(F)c(F)c1Nc1ccc(I)cc1F)N1CC(O)([C@@H]2CCCCN2)C1, which AC50 [1] is on record?
A: 0.332 µM (active)

Q: What about the AC50 [2] of the same compound?
A: 0.418 µM (active)

Q: And the AC50 [3]?
A: 0.332 µM (active)

Q: What about the AC50 [4] of the same compound?
A: 5.9 µM (active)

Q: What about the AC50 [5] of the same compound?
A: 0.372 µM (active)

Q: And the AC50 [6]?
A: 0.525 µM (active)

Q: With COc1cc(C(=O)NC(N)=Nc2ccc(C)c(NC(=O)c3ccc(-c4ccccc4)cc3)c2)cc(OC)c1OC as the compound, how does the AC50 [1] read?
A: 16.6 µM (active)

Q: With COc1ccc(Nc2cc(-c3cnc(N)nc3)nc(N3CCOCC3)n2)cn1 as the compound, how does the AC50 [1] read?
A: 2.95 µM (active)

Q: And the AC50 [2]?
A: 18.7 µM (active)

Q: And the AC50 [3]?
A: 5.9 µM (active)

Q: What about the AC50 [4] of the same compound?
A: 4.69 µM (active)

Q: And the AC50 [5]?
A: 1.66 µM (active)

Q: And the AC50 [6]?
A: 1.32 µM (active)

Q: What about the AC50 [7] of the same compound?
A: 4.18 µM (active)

Q: Which AC50 [1] does the source give for CCCCC(=O)OCC(=O)[C@]1(O)Cc2c(O)c3c(c(O)c2[C@@H](O[C@H]2C[C@H](NC(=O)C(F)(F)F)[C@H](O)[C@H](C)O2)C1)C(=O)c1c(OC)cccc1C3=O here?
A: 1.66 µM (active)

Q: Which results are given for Nc1ccc(-c2cccc3c(=O)cc(N4CCOCC4)oc23)cc1?
A: parasite load remaining [10]: 43.6% (inactive); viability [10]: 83.4%; remaining activity [11]: 104% (inactive); fold change [12, 14]: 0.901 (inactive); fold change [12, 15]: 1.45; cell count [12, 16]: 3870; cell count [12, 17]: 4300; z-score [13]: 4.44 (active)

Q: For O=C(NC1CC1)c1cccc(-c2ccc3c(NC(=O)C4CC4)n[nH]c3c2)c1, which AC50 [1] is on record?
A: 10.5 µM (active)

Q: And the AC50 [2]?
A: 4.69 µM (active)

Q: And the AC50 [3]?
A: 9.35 µM (active)

Q: And the AC50 [4]?
A: 11.8 µM (active)

Q: What about the AC50 [5] of the same compound?
A: 8.33 µM (active)

Q: Which results are given for c1ccc(-c2n[nH]c3c2oc2ccccc23)cc1?
A: parasite load remaining [10]: 24.1% (inactive); viability [10]: 103%; remaining activity [11]: 98.7% (inactive); fold change [12, 14]: 0.891 (inactive); fold change [12, 15]: 1.09; cell count [12, 16]: 6520; cell count [12, 17]: 7320; z-score [13]: 0.045 (inactive)

Q: Which AC50 [1] does the source give for CC[C@@]1(O)C(=O)OCc2c1cc1n(c2=O)Cc2c-1nc1cc(F)c(C)c3c1c2[C@@H](N)CC3 here?
A: 0.00235 µM (active)

Q: With COC(=O)C[C@](O)(CCCC(C)(C)O)C(=O)O[C@@H]1C(OC)=CC23CCCN2CCc2cc4c(cc2[C@H]13)OCO4 (some centres undefined) as the compound, how does the AC50 [1] read?
A: 0.0661 µM (active)

Q: What about the outcome [2] of the same compound?
A: inactive

Q: What about the outcome [3] of the same compound?
A: inactive

Q: And the outcome [4]?
A: inactive

Q: And the AC50 [5]?
A: 0.118 µM (active)

Q: And the AC50 [6]?
A: 0.0934 µM (active)

Q: And the outcome [7]?
A: inactive

Q: And the AC50 [8]?
A: 0.332 µM (active)

Q: What about the outcome [9] of the same compound?
A: inactive

Q: For COc1cc2nc(-c3ccc(N4CCN(C)CC4)cc3)nc(NCCN3CCOCC3)c2cc1OC, which AC50 [1] is on record?
A: 14.8 µM (active)

Q: And the AC50 [2]?
A: 0.332 µM (active)

Q: What about the AC50 [3] of the same compound?
A: 0.332 µM (active)

Q: And the AC50 [4]?
A: 0.132 µM (active)

Q: What about the AC50 [5] of the same compound?
A: 9.34 µM (active)

Q: What about the AC50 [6] of the same compound?
A: 8.33 µM (active)

Q: What about the AC50 [7] of the same compound?
A: 0.118 µM (active)

Q: And the AC50 [8]?
A: 16.6 µM (active)

Q: What about the outcome [9] of the same compound?
A: inactive

Q: For CCOC(=O)/C=C/[C@H](C[C@@H]1CCNC1=O)NC(=O)[C@@H](CC(=O)[C@@H](NC(=O)c1cc(C)on1)C(C)C)Cc1ccc(F)cc1, which outcome [1] is on record?
A: inactive

Q: What about the outcome [2] of the same compound?
A: inactive

Q: What about the outcome [3] of the same compound?
A: inactive

Q: What about the outcome [4] of the same compound?
A: inactive

Q: What about the outcome [5] of the same compound?
A: inactive

Q: And the outcome [6]?
A: inactive

Q: And the outcome [7]?
A: inactive

Q: And the outcome [8]?
A: inactive

Q: What about the outcome [9] of the same compound?
A: inactive

Q: Which AC50 [1] does the source give for COc1cc(=C2C=c3ccccc3=N2)[nH]/c1=C/c1[nH]c(C)cc1C here?
A: 6.61 µM (active)

Q: And the AC50 [2]?
A: 14.8 µM (active)

Q: And the AC50 [3]?
A: 4.69 µM (active)

Q: And the AC50 [4]?
A: 5.9 µM (active)

Q: And the AC50 [5]?
A: 3.32 µM (active)

Q: What about the AC50 [6] of the same compound?
A: 2.09 µM (active)

Q: And the AC50 [7]?
A: 2.64 µM (active)

Q: What about the AC50 [8] of the same compound?
A: 5.9 µM (active)

Q: And the IC50 [9]?
A: 16.6 µM (active)

Q: What does the source list for C[C@H](O)[C@@H]1C(=O)N2C(C(=O)O)=C(S[C@@H]3CN[C@H](CNS(N)(=O)=O)C3)[C@@H](C)[C@@H]12?
A: outcome [1]: inactive; outcome [2]: inactive; outcome [3]: inactive; outcome [4]: inactive; outcome [5]: inactive; outcome [6]: inactive; outcome [7]: inactive; outcome [8]: inactive; outcome [9]: inactive
